The source of these data is ChEMBL document CHEMBL1157539, “Thousands of chemical starting points for antimalarial lead identification” (Nature, 2010).

Format in all cases: functional
Experiment [1] deals with Plasmodium falciparum. The experiment is described as follows: GSK_TCMDC: Inhibition of Plasmodium falciparum 3D7 in whole red blood cells, using parasite LDH activity as an index of growth. Test compounds present at 2uM.
The test system of experiment [2] is Plasmodium falciparum. The experiment is described as follows: GSK_TCMDC: Inhibition of Plasmodium falciparum Dd2 in whole red blood cells, using parasite LDH activity as an index of growth. Test compounds present at 2uM.
Experiment [3] concerns HepG2. Description: GSK_TCMDC: Percent inhibition of human HepG2 cell line. Test compounds present at 10uM.

As to `CCCCN(CCCC)CCCN(CCCN(CCCC)CCCC)c1cc(C)nc(Nc2ccc3cc(Br)ccc3c2)n1.Cl`, the Inhibition in experiment [1] came out at 100%; in experiment [2], 99%; in experiment [3], 52%.
For `C[C@@H](CC1CCCCC1)OC(=O)N(C)[C@@H]1CCN(C#N)C1`, in that order: 95%, 96% and 5%.
`COc1ccc2nccc([C@@H](O)CN3CCC(NC(=O)/C=C/c4cc(F)cc(Br)c4)CC3)c2c1`: the Inhibition is 95% in experiment [1], 50% in experiment [2] and 24% in experiment [3].
For `Cc1ccccc1C(O)CNc1ccnc(Nc2cccc(C#N)c2)n1` (stereo not drawn) the same measures were 94%, 12% and 22%.
For `O=C(NC1CCCc2ccccc21)[C@@H]1CCCN1C(=O)c1ccc(O)c(-c2ccc(Cl)c(Cl)c2)c1` (stereo partly drawn), in that order: 99%, 99% and 0%.
For `O=C(NCCCCN1CCC(c2nc3ccccc3s2)CC1)c1cc2ccccc2[nH]1` the same measures were 86%, 64% and 43%.
`CN(C)CCOc1ccc(-c2cc(-c3ccncc3)c(-c3ccc(Cl)c(O)c3)o2)cc1.Cl`: the Inhibition worked out at 99% in experiment [1], 93% in experiment [2] and 0% in experiment [3].
For `CN1CCC(C(=O)N(Cc2ccc(-c3ccc(CNCCc4ccccc4)cn3)cc2)C2CCN(Cc3ccccc3)CC2)CC1.O=C(O)C(F)(F)F` the same measures were 100%, 99% and 24%.
For `CCc1c[nH]c2c(N(c3ccccc3)S(C)(=O)=O)cc(C(=O)N[C@@H](Cc3ccccc3)[C@H](O)CNC(C)(C)CCCC(C)C)cc12.O=CO` the same measures were 98%, 96% and 99%.
For `CC(CCc1ccc(OCc2ccccc2)cc1)NCC(O)c1ccccc1` (stereo not drawn), in that order: 86%, 72% and 9%.
In the case of `Fc1ccc(CN2CCN(c3ncnc4cc(-c5ccccc5)sc34)CC2)cc1`, the Inhibition in experiment [1] amounted to 82%; in experiment [2] it was 82%; in experiment [3], 7%.
For the compound `CC1=C(C(=O)Nc2cc3cn[nH]c3cc2F)C(c2cccc(NS(C)(=O)=O)c2)CC(=O)N1` (stereo not drawn), the Inhibition in experiment [1] is listed as 96%; in experiment [2], 97%; in experiment [3] it was 0%.
For `O=C(Nc1cccc(C(F)(F)F)c1)c1cccc(S(=O)(=O)NCC2CCCN(Cc3ccccc3)C2)c1.O=C(O)C(F)(F)F` (stereo not drawn) the same measures were 94%, 3% and 17%.
For `O=C(C=Cc1ccc(Cl)c(Cl)c1)NCCCCCN1CCC(CCNC(=O)/C=C/c2ccccc2)CC1` the same measures were 97%, 1% and 25%.
For `Cc1[nH]c(C)c([N+](=O)[O-])c(=O)c1-c1ccc(Oc2ccc(OC(F)(F)F)cc2)cc1` the same measures were 97%, 97% and 0%.
As to `COc1cc(C)c(C(O)CNC(C)CCc2ccccc2)cc1C.Cl` (stereo not drawn), the values for the Inhibition in experiment [1], in experiment [2] and in experiment [3] were 98%, 98% and 1%, respectively.
With `COc1cccc2cc(C(=O)N[C@@H](CC(C)C)C(=O)N[C@H](C=NN3CCOC3=O)CC(C)C)oc12`, the Inhibition in experiment [1] stood at 90%; in experiment [2], 72%; in experiment [3], 4%.
For `Cc1cc(OCCCN2CCCCC2)ccc1NC(=O)COc1ccc(Cl)cc1C(=O)c1cc(C#N)cc(C(F)(F)F)c1`, in that order: 87%, 7% and 23%.
Take `O=C(Nc1ccc(Cl)c(Cl)c1)C1CCC(=O)N1[C@@H](Cc1ccccc1)C(=O)NCCc1ccc(Cl)cc1` (stereo partly drawn): the Inhibition in experiment [1] is reported as 95%; in experiment [2], 0%; in experiment [3], 3%.
For `CC(C)CN(C)c1ncnc2c1nc(-c1cncc(C#N)c1)n2CCNCc1ccccc1.O=C(O)C(F)(F)F` the same measures were 86%, 2% and 4%.
For `COc1ccc(CNCc2cccc(-c3cccc(-c4nc5ccccc5[nH]4)c3)c2)cc1.O=C(O)C(F)(F)F` the same measures were 100%, 50% and 24%.
For `COc1ccc(O)c(Cc2cnc3nc(N)nc(N)c3c2C)c1.O=C(O)C(F)(F)F`, in that order: 94%, 74% and 56%.
As for `COc1ccc(O)c(-c2sc(N=C(N)N)nc2-c2ccccc2)c1`, the Inhibition in experiment [1] is listed as 100%; in experiment [2] it was 96%; in experiment [3], 2%.
For `COc1ccc(CCNCCCCNCCc2ccc(OC)c3ccccc23)c2ccccc12.CS(=O)(=O)O`, in that order: 100%, 33% and 100%.
For `Cc1cc(F)ccc1[C@H]1CNCCN1C(=O)N(C)C(C)(C)c1cc(C(F)(F)F)cc(C(F)(F)F)c1.Cl`, in that order: 100%, 100% and 24%.
For the compound `COc1ccc2nccc([C@@H](O)CN3CCC(NC(=O)c4[nH]c5ccccc5c4-c4ccccc4)CC3)c2c1`, the Inhibition in experiment [1] worked out at 96%; in experiment [2], 68%; in experiment [3] it was 18%.
Turning to `Cl.N=c1c2c(n(Cc3ccccc3)c3c1CCC3)CCCC2`, the Inhibition in experiment [1] came out at 86%; in experiment [2] it was 39%; in experiment [3], 4%.
For `O=C(/C=C/c1ccc(Cl)cc1)NCCCCCN1CCCC(C(=O)Nc2ccc(Cl)cc2)C1` (stereo not drawn), in that order: 94%, 6% and 24%.
For `CC(C)c1ccc(NC(=O)c2cccc(CN3CCCN(Cc4cccc(C#N)c4)CC3)c2)cc1.O=C(O)C(F)(F)F`, in that order: 93%, 15% and 48%.
With `Cc1ccc(C)c(NC(=O)NCCNc2ccnc(Nc3ccc(F)cc3)n2)c1`, the figures for the Inhibition in experiment [1], in experiment [2] and in experiment [3] were 97%, 5% and 21%, respectively.
Consider `Cl.Cn1ncc2c3c(CCN4CCC(NCc5cc6c(cn5)OCC6)CC4)c(Cl)cnc3ccc21`, for which the Inhibition is given as 94% in experiment [1], 0% in experiment [2] and 4% in experiment [3].
For `COc1cc(-n2cnc3cc(-c4ccc([N+](=O)[O-])cc4)sc3c2=O)ccc1OCCN1CCCC1.O=C(O)C(F)(F)F`, in that order: 97%, 79% and 44%.
For `O=C(NCc1ccc(F)cc1)Nc1ccc(-c2cccc(-c3nc4cc(C(F)(F)F)ccc4[nH]3)c2)cc1` the same measures were 100%, 92% and 41%.
For `O=C(Nc1ccc(S(=O)(=O)N2CCCCC2)cc1)c1cc(-c2ccccc2O)n[nH]1` the same measures were 94%, 81% and 13%.
Take `Nc1ncc(-c2cc3ccccc3o2)c(N)n1`: the Inhibition in experiment [1] turned out to be 81%; in experiment [2], 2%; in experiment [3] it was 0%.
For `N#Cc1ccc(N2CCN(Cc3ccc(-c4ccc(-c5nc6ccccc6[nH]5)s4)cc3)CC2)nc1.O=C(O)C(F)(F)F` the same measures were 99%, 63% and 17%.
For `COc1ccc2nccc([C@@H](O)CN3CCC(NC(=O)C(=O)c4c[nH]c5c(C)cccc45)CC3)c2c1` the same measures were 100%, 94% and 17%.
For `CCOC(=O)c1c(NC(=O)c2ccccc2)sc2c(O)c(CNC3CCCCC3)ccc12`, in that order: 99%, 98% and 6%.
On to `O=C(N1CCN(c2ccnc3cc4c(cc23)N(Cc2ccccc2)CC4)CC1)C(F)(F)F`, for which the Inhibition in experiment [1] is on record as 100%; in experiment [2] it was 100%; in experiment [3], 8%.
As for `COc1ccc(C(=O)Nc2cc(Cl)c3c(c2)C2CCCN2CC3)cc1C(F)(F)F.Cl` (stereo not drawn), the Inhibition was 99% in experiment [1], 33% in experiment [2] and 35% in experiment [3].
For `Cl.NC1=NC2(CCCC2)N(c2ccc(Cl)cc2)C(N)=N1` the same measures were 97%, 0% and 0%.
Take `O=c1cc(NCCCNCc2cccc(Oc3ccccc3)c2)[nH]c2ccccc12`: the Inhibition in experiment [1] is 93%; in experiment [2], 67%; in experiment [3] it was 0%.
With `CC(=O)Nc1cccc(C(=O)Nc2ccc(-c3ccc(-c4nc5cccc(C)c5[nH]4)s3)cc2)c1`, the Inhibition was determined as 93% in experiment [1], 20% in experiment [2] and 94% in experiment [3].
For `O=C(Nc1cccc(CN2CCCN(Cc3ccc(O)cc3)CC2)c1)c1cc2ccccc2s1.O=C(O)C(F)(F)F` the same measures were 100%, 90% and 27%.
For `Cl.N[C@@H](CCNCc1ccc(-c2cccnc2)cc1)Cc1ccc(F)c(F)c1`, in that order: 98%, 57% and 45%.
For `Cc1cc(=O)[nH]c(-n2nc(C)cc2NC(=O)C2(c3ccc(Cl)cc3)CCCC2)n1` the same measures were 96%, 97% and 30%.
For the compound `CC(C)C(C(=O)n1cc2c(ccc3nc(N)nc(N)c32)n1)C(C)C`, the Inhibition came to 98% in experiment [1], 49% in experiment [2] and 58% in experiment [3].
For `COc1cccc(CCNCCCCCCNCCc2ccc(Cl)cc2)c1.Cl`, in that order: 100%, 3% and 32%.
For `Cn1nc(C(F)(F)F)c(-c2ccc(F)cc2)c1NC(=O)Nc1ccccc1`, in that order: 100%, 99% and 3%.
For `OC(CNCc1cccc(Oc2ccc(Cl)cc2)c1)c1cccc(C(F)(F)F)c1` (stereo not drawn), in that order: 94%, 78% and 0%.
For the compound `CCn1ccc2c(N3CCCC3=O)cc(C(=O)N[C@@H](Cc3ccccc3)[C@H](O)CNC(C)(C)CCCC(C)C)cc21`, the Inhibition was 96% in experiment [1], 98% in experiment [2] and 11% in experiment [3].
For `COc1ccc(C(C(=O)NC2CCN(C[C@H](O)c3ccnc4ccc(OC)cc34)CC2)N2CCN(c3ccc([N+](=O)[O-])cc3)CC2)cc1` (stereo partly drawn) the same measures were 99%, 80% and 17%.
For `CC1(C)Cc2c(oc3ncn(CCn4cnc5oc6c(c5c4=N)CC(C)(C)SC6)c(=N)c23)CS1` the same measures were 98%, 93% and 0%.
Take `CCCCCCC(N)c1ccc(OCCCOc2ccc(C(N)CCCCCC)cc2)cc1.Cl` (stereo not drawn): the Inhibition in experiment [1] was 88%; in experiment [2], 70%; in experiment [3], 100%.
For `CCCn1cc2c(ccc3nc(N)nc(N)c32)n1`, in that order: 95%, 0% and 65%.
For `Fc1ccc(-c2csc3ncnc(Cl)c23)cc1`, in that order: 94%, 95% and 3%.
As to `CCCC(=O)Nc1ccc(OCCCCN(Cc2ccccc2C(F)(F)F)c2ccc(C(F)(F)F)c(C#N)c2)cc1`, the values for the Inhibition in experiment [1], in experiment [2] and in experiment [3] were 94%, 94% and 6%, respectively.
As for `Br.Oc1ccccc1CCNCC1CCc2ccccc2C1` (stereo not drawn), the results for the Inhibition in experiment [1], in experiment [2] and in experiment [3] were 98%, 98% and 37%, respectively.
Regarding `O=C(NCC1CCN(Cc2ccsc2)C1)c1cc(-c2cccc(C(F)(F)F)c2)cs1.O=C(O)C(F)(F)F` (stereo not drawn), the values for the Inhibition in experiment [1], in experiment [2] and in experiment [3] were 98%, 15% and 37%, respectively.
For `CCCCC(O)c1cc(O)c2c(c1)OC(C)(C)CC2C1=CCN(Cc2ccc3ccccc3c2)CC1` (stereo not drawn), in that order: 100%, 97% and 7%.
With `CC(C)c1ccc(C(NC(=O)C2CCCCC2)c2ccc3cccnc3c2O)cc1` (stereo not drawn), the Inhibition came to 89% in experiment [1], 70% in experiment [2] and 46% in experiment [3].

The Inhibition is the relative decrease from the control value, in per cent. Lower therefore signals a response near the control.
